Reference: PubChem BioAssay (NCATS)
Records with an inconclusive call do not appear. The source made the active and inactive calls. Unless noted, calls come from the whole dose curve; as a rule, active = well fitted curve in the direction sought with a large enough effect; inconclusive = small, poorly fitted or top-dose-only effect, or another doubt; inactive = no such curve, though single readings can be large; an effect the other way counts as inactive or inconclusive.

Legend:
[1] = target: Luciferin 4-monooxygenase (Photinus pyralis) (UniProt P08659); experiment: Biochemical firefly luciferase enzyme assay for NPC (AID 624030);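 note: purified P. pyralis luciferase at 10 nM with luciferin and ATP substrate; 0% = DMSO and -100% = full luciferase inhibition by PTC124 control; nearly all actives have a fitted effect of over 70% in size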
Luciferin 4-monooxygenase (Photinus pyralis), sequence (P08659 whole entry, looked up): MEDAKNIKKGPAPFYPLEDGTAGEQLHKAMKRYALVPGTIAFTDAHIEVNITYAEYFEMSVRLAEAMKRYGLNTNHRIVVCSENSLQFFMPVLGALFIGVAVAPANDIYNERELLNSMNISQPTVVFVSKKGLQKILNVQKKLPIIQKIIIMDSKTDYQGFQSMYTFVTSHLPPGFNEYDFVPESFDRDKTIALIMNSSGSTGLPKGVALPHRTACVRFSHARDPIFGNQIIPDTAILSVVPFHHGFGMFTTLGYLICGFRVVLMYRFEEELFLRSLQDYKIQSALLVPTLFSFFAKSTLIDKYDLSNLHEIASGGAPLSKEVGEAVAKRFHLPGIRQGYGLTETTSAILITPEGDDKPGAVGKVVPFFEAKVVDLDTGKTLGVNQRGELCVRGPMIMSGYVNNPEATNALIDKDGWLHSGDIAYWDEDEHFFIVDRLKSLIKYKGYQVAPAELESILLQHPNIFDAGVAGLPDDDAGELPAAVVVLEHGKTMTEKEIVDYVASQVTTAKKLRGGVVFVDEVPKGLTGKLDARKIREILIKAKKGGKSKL
In short: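 Purified P. pyralis luciferase at 10 nM in 50 mM Tris Acetate (final), luminescence read within 5 minutes of enzyme addition to compounds. Activity normalised to PTC124 versus DMSO; concentration-response curves classed by r2, magnitude and activity.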

[2] = S16 Schwann cell viability assay (CellTiter-Glo assay) (AID 624031);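 note: cellular ATP luminescence as a viability measure; plate controls were DMSO-treated cells for no effect and cell-free wells for full effect; nearly all actives have a fitted effect of over 70% in size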
In short: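 Luminescent ATP read-out (CellTiter-Glo) after 24 h compound exposure of native S16 rat Schwann cells at 37 °C. Signals were normalized between cell-free wells and DMSO-treated cells, set as 0% activity.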

[3] = S16 Schwann cell PMP22 intronic element firefly luciferase assay (AID 624032);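 note: plate controls were DMSO for no effect and PTC124 positive control mean for full effect; nearly all actives have a fitted effect of over 30% in size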
In short: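 Rat S16 Schwann cells stably carrying firefly luciferase driven by a PMP22 intronic element, in 10% FBS, treated 24 h at 37 C. ONE-Glo luminescence normalized to PTC124 control and DMSO (0%); curves classed by r2, magnitude and activity.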

[4] = S16 Schwann cell PMP22 intronic element beta-lactamase assay (AID 624044; calls by dose curve;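 note: 0% = DMSO and -100% = potassium clavulanate positive control; nearly all actives have a fitted effect of over 15% in size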)
In short: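 Beta-lactamase reporter under a PMP22 intronic regulatory element in stable S16 rat Schwann cells; 24 h compound exposure. 460 nm blue signal normalized between DMSO (0%) and potassium clavulanate, with 535 nm FRET tracking viability; curves classed by r2 and response.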

CP217 = experiment: qHTS profiling for inhibitors of Plasmodium falciparum proliferation (AID 504749);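 note: 0% = DMSO vehicle and full inhibition = artemisinin control; nearly all actives have a fitted effect of over 60% in size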; conditions: P. falciparum in erythrocytes, SYBR Green DNA, 72 h; series mostly up to 28.7 µM
In short: (§1)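 SYBR Green fluorescence (ex 485 nm, em 535 nm) reports parasite DNA after 72 h compound exposure of infected red cells at 0.3% parasitemia, 2.5% hematocrit; signal normalized to 0.29 uM artemisinin and vehicle wells.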

CP252 = experiment: as above; conditions: P. falciparum in erythrocytes, SYBR Green DNA, 72 h; series mostly up to 28.7 µM
In short: as §1

CP260 = experiment: as above; conditions: P. falciparum in erythrocytes, SYBR Green DNA, 72 h; series mostly up to 28.7 µM
In short: as §1

ICS = experiment: as above; conditions: P. falciparum in erythrocytes, SYBR Green DNA, 72 h; series mostly up to 28.7 µM
In short: as §1

JCK = experiment: as above; conditions: P. falciparum in erythrocytes, SYBR Green DNA, 72 h; series mostly up to 28.7 µM
In short: as §1

N140 = experiment: as above; conditions: P. falciparum in erythrocytes, SYBR Green DNA, 72 h; series mostly up to 28.7 µM
In short: as §1

[5] = target: Bile acid receptor (Homo sapiens) (UniProt Q96RI1); experiment: qHTS assay for small molecule antagonists of farnesoid X receptor signaling (AID 588526; calls by dose curve; note: % is set by controls: 0 for no effect and ±100 for the full control effect)
Bile acid receptor (Homo sapiens), sequence (Q96RI1 whole entry, looked up): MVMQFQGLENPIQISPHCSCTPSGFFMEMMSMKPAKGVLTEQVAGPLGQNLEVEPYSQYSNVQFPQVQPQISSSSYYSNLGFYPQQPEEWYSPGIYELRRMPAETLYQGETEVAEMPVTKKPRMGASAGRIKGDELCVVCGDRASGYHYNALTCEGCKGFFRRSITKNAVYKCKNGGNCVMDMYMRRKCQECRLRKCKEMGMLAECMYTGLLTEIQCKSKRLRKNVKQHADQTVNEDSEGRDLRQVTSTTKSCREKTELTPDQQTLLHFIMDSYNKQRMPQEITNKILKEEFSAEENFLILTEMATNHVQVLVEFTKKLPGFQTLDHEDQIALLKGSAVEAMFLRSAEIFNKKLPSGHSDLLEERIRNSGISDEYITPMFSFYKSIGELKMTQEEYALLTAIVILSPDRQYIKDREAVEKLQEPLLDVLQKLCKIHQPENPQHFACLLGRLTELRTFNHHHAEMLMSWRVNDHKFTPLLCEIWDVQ
In short: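 Antagonist mode: titrated compounds tested against chenodeoxycholic acid stimulation (normalized to 50 uM CDCA and DMSO) in GeneBLAzer HEK293T cells for 16 h. Beta-lactamase read by CCF4 fluorescence; IC50 from Hill fits.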

[6] = target: Thyroid hormone receptor beta (Homo sapiens) (UniProt P10828); experiment: qHTS assay for small molecule agonists of thyroid hormone receptor beta signaling (AID 588545; calls by dose curve;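 note: 0% = DMSO only and 100% = 10 nM T3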)
Thyroid hormone receptor beta (Homo sapiens), sequence (P10828 whole entry, looked up): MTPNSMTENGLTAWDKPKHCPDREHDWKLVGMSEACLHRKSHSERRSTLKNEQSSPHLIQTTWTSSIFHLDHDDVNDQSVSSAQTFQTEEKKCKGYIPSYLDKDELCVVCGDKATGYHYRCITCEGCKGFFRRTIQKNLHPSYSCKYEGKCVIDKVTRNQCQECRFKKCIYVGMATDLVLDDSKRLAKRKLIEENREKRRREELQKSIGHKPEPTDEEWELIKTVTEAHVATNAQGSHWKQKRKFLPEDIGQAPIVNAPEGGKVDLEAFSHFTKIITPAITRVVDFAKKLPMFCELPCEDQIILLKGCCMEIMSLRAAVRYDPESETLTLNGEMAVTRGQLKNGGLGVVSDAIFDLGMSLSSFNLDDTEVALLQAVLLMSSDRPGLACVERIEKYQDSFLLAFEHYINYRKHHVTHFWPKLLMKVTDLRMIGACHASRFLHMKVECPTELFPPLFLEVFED
In short: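 TR-UAS-bla GripTite HEK 293 cells (2500/well, medium with 2% charcoal/dextran FBS) were treated in agonist mode for 18 h at 37 C, titrated. Beta-lactamase was read by CCF4 ratio after 2 h; normalized to 10 nM T3 (100%) and DMSO, Hill-fitted for EC50 and efficacy.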

[7] = target: Androgen receptor (Homo sapiens) (UniProt P10275); experiment: qHTS assay for small molecule antagonists of androgen receptor signaling (AID 588516; active = well fitted curve in the direction sought with a large enough effect in the signal ratio, with a control signal flat, not every such curve was filed as active; the % refers to the signal ratio; note: % is set by controls: 0 for no effect and ±100 for the full control effect)
Androgen receptor (Homo sapiens), sequence (P10275 whole entry, looked up): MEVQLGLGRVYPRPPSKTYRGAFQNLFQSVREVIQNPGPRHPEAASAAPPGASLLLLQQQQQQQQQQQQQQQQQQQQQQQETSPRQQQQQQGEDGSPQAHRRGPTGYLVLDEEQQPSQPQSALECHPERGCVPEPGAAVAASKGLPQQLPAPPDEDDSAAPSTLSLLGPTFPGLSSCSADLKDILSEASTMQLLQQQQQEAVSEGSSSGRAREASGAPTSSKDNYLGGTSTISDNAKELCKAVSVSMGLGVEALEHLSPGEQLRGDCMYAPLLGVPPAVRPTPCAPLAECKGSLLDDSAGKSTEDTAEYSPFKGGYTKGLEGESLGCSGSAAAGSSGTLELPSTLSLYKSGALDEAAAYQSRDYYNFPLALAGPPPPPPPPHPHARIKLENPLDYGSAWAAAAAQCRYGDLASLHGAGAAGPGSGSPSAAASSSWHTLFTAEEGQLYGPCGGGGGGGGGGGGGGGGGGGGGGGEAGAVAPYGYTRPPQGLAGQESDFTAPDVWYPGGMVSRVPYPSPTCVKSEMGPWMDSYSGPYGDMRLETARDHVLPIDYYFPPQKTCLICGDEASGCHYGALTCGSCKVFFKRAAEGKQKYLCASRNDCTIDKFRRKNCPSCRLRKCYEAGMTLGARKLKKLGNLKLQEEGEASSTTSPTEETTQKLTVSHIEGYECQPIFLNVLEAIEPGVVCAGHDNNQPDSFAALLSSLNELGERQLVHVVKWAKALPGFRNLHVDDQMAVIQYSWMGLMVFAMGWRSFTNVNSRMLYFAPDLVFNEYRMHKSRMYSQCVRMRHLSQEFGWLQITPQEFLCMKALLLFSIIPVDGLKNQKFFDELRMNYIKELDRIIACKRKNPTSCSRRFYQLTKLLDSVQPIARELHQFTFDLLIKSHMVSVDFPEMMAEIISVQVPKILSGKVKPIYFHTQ
In short: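 Antagonist mode: inhibition of R1881-stimulated (10 nM final) bla reporter in GeneBLAzer AR HEK 293 cells, 16 h at 37C, compounds titrated. IC50 and efficacy from Hill-equation fits of 405/460–530 nm FRET ratios.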

[8] = target: Glucocorticoid receptor (Homo sapiens) (UniProt P04150); experiment: qHTS assay for small molecule agonists of glucocorticoid receptor signaling (AID 588532; active = well fitted curve in the direction sought with a large enough effect in the signal ratio, with a control signal flat; the % refers to the signal ratio;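 note: 100% = dexamethasone at 0.1 µM and 0% = DMSO only wells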); conditions: HeLa MMTV-bla, beta-lactamase ratio, agonist, 18 h; active compounds read high; percent of dexamethasone control, DMSO zero
Glucocorticoid receptor (Homo sapiens), sequence (P04150 whole entry, looked up): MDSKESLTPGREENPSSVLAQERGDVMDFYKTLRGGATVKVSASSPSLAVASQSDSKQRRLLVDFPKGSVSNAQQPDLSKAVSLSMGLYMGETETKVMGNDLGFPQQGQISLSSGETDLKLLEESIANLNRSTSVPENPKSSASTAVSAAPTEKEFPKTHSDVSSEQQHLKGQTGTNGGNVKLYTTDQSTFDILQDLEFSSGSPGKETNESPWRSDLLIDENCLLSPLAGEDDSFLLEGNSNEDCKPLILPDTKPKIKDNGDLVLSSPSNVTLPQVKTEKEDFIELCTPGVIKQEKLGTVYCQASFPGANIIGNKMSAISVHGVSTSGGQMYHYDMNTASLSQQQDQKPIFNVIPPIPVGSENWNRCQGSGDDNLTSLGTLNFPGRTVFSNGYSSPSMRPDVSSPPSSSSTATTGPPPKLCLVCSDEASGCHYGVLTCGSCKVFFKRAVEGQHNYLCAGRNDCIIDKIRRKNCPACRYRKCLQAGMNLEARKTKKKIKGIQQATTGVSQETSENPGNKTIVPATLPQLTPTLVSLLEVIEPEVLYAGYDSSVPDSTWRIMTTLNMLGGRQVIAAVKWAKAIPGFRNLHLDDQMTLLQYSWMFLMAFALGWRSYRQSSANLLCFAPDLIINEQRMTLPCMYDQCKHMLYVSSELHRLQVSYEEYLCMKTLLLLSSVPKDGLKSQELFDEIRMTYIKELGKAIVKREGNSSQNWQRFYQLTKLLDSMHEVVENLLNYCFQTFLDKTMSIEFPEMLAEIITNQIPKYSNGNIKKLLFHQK
In short: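 Cells were plated and rested 3-5 h at 37 C, compounds were added in titration and incubated 18 h, then CCF4 substrate was loaded for 2 h at RT before reading blue/green fluorescence. EC50 came from Hill-equation fitting.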

[9] = Cell Viability - Jurkat (AID 426;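 active = dose-dependent loss of cell ATP signal giving a full or clear fitted curve, ranked by lower potency value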; note: potency is the fitted concentration of half-maximal effect); conditions: qHTS
In short: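 Luminescent ATP read-out (CellTiter-Glo, 20 min at room temperature) after 40 hr compound exposure at 37 °C of Jurkat E6-1 cells, 5000/well. Decreased ATP taken as cytotoxicity; AC50 from standard Hill equation.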

[10] = Cell Viability - Hek293 (AID 427;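 active = compounds whose dose-response curve shows a full or clear partial loss of cell viability, called from curve shape rather than a numeric limit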;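 note: potency is the fitted concentration of half-maximal effect; cells exposed to compound for 40 hours at 37 °C before reading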); conditions: qHTS
In short: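 HEK293 cells in complete medium were exposed to compound for 40 hr at 37 °C, then cellular ATP was read by CellTiter-Glo luminescence. Data were normalized to DMSO (basal) and 100 uM tamoxifen (100% inhibition), and AC50 came from Hill fits.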

[11] = Cell Viability - HepG2 (AID 433; calls by dose curve;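 note: potency is the fitted concentration of half-maximal effect; potency for ATP loss meaning cytotoxicity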); conditions: qHTS
In short: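 Cytotoxicity read as ATP loss (CellTiter-Glo luminescence) after 40 hr compound exposure of HepG2, 1500 cells/well, 37 °C. AC50 by Hill equation; 0% set by DMSO, 100% inhibition by 100 uM tamoxifen.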

[12] = Cell Viability - MRC5 (AID 434; calls by dose curve;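 note: potency is the fitted concentration of half-maximal effect; potency reflects cytotoxicity seen as loss of intracellular ATP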); conditions: MRC5 lung fibroblast viability, qHTS
In short: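 ATP luminescence read-out (CellTiter-Glo, 20 min RT) after 40 hr, 37 °C compound exposure of 1500 MRC5 cells/well. Data normalized to DMSO (basal) and 100 uM tamoxifen (100% inhibition); AC50 from standard Hill equation.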

[13] = Cell Viability - SK-N-SH (AID 435; calls by dose curve; note: potency is the fitted concentration of half-maximal effect); conditions: SK-N-SH neuroblastoma cell viability qHTS
In short: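 qHTS cytotoxicity: CellTiter-Glo ATP luminescence after 40 h compound exposure of human neuroblastoma SK-N-SH cells at 37 °C. AC50 derived by Hill-equation fitting, with DMSO as basal and 100 uM tamoxifen as full inhibition.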

[14] = qHTS Assay for Identification of Small Molecule Inducers of Hypoxia Response (AID 2120; active = well fitted curve in the direction sought with a large enough effect in the signal ratio, with a control signal flat, not every such curve was filed as active; the % refers to the signal ratio; note: 0% is about no effect)
In short: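 Read-out: CCF4 FRET emission ratio 460nm/530nm (excitation 405nm), converted to %Activity, with AC50 fitted across a compound titration. ME-180 cells carried an HRE-driven beta-lactamase reporter; compound exposure 17 h, 37 degrees C.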

CC(C)CN(C[C@@H](OP(=O)(O)O)[C@H](Cc1ccccc1)NC(=O)O[C@@H]1CCOC1)S(=O)(=O)c1ccc(N)cc1
inactive: Potency [1] | Potency [2] | Potency [3] | Potency [4] | Potency (CP217) | Potency (CP252) | Potency (CP260) | Potency (ICS) | Potency (JCK) | Potency (N140)

O=C(O)CCCCCCCCC(=O)O
inactive: outcome [5] | outcome [6]

O=C(Nc1ccccc1)c1ccccc1O
inactive: outcome [7] | activation [8] 2.18%

C=CC(=C)CCC=C(C)C
inactive: Potency [9] > 92 µM | Potency [10] > 92 µM | Potency [11] > 92 µM | Potency [12] > 92 µM | Potency [13] > 92 µM | outcome [14]
